# Vaccinia mCherry: inhibitors of vaccinia virus infection (mCherry reporter signal); 310,000 tested, 0.63% active; Potency, µM (highest dose often 36.5 µM), actives largely listed as inhibitors; Vaccinia virus mCherry reporter infection, fluorescence; calls by dose curve; tested in A549 cells; note: nearly all actives have a fitted effect of over 35% in size
# HCMV antiviral: inhibitors of human cytomegalovirus; HFF cells, HCMV-luciferase reporter, 72 h; stronger effect = lower value; activity change, negative = inhibition, % at 57.5 µM; 410,000 tested, 4.5% active; AID 1259415; in the data active = activity change below about -60%; inconclusive = no clear call, values can overlap the other calls; inactive = above about -39%
#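 HFF cells seeded 16 h at 37C, treated with compounds, infected with luciferase-reporter HCMV at MOI 1 PFU/cell; luciferase read at 72 h post infection, normalized to buffer-only and Salinomycin controls.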
# HCV inh: HCV inhibition. AID 651820. 340,000 tested, 3.4% active. Potency, µM (top dose mostly 41.8 µM), most hits filed as inhibitors. Huh7.5.1 HCVcc-Cre infection, luciferase reporter, 44 h; active = well fitted inhibition curve with a large enough effect; inconclusive = small, poorly fitted or top-dose-only effect, or another doubt; inactive = no such curve, though single readings can be large or run the other way
#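 Luciferase read-out (15 sec integration) after a 15 min room-temperature substrate step quantifies HCVcc-Cre infection. Cells, 1,000 per well, had compound added 4 h post-plating, then virus at ~0.5 moi, and were cultured 44 h.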
# FMDV inh: antivirals against foot and mouth disease virus. FMDV antiviral cell-based qHTS. Potency, µM (doses to about 57.9 µM), most hits filed as inhibitors. 410,000 tested, 1.2% active; calls by dose curve; tested in HEK293T cells; note: read-out not given here; nearly all actives have a fitted effect of over 45% in size
# VACV Venus inh: inhibitors of vaccinia virus (Venus reporter). Vaccinia virus Venus reporter expression, fluorescence. Potency, µM (titrated, usually from 36.5 µM), most hits filed as inhibitors. 330,000 tested, 0.46% active; calls by dose curve; tested in A549 cells; note: nearly all actives have a fitted effect of over 30% in size
# A number is an active result; 0 = inactive; ? = inconclusive; - = not tested or not shown; ! = not active in a repeat. Compounds with a hit are over-represented: about 7.3% of the library has one in this group of screens.
SMILES,Vaccinia mCherry,HCMV antiviral,HCV inh,FMDV inh,VACV Venus inh
Cc1ccc(C)n1C1C(=O)N(Cc2ccc(C(F)(F)F)cc2)c2ccc(Cl)cc21 (stereo unspecified),-,0,-,-,-
COc1ccc(S(=O)(=O)Nc2cc3c(cc2NCc2ccccc2)n(C)c(=O)n3C)cc1,0,0,-,0,0
CCc1cccc(C)c1NC(=O)c1cccc(C(=O)Nc2c(C)cccc2CC)c1,0,0,-,0,0
Cc1ccc(N2CCN(C(=O)c3c(C)oc4nc(C)nc(N5CCCC5)c34)CC2)c(C)c1,0,0,-,0,0
CCOC(=O)c1sc(Nc2nc3c(OC)cccc3s2)cc1C,0,0,10µM,0,0
COc1ccc(OC)c(C2SCCN2S(=O)(=O)c2cccc(C(F)(F)F)c2)c1 (stereo unspecified),0,-61,?,-,0
O=C(Cn1c(=O)nc(-c2ccccc2)c2cc(Cl)ccc21)N1CCN(c2ccc(F)cc2)CC1,0,?,-,0,0
CC(=O)N1CCN(c2c(F)c(F)c(C(F)(F)F)c(F)c2F)CC1,0,-61,0,?,0
Nc1nc[nH]c(=O)c1N,0,-,-,-,0
COc1ccc(CCNC(=O)CC2(CC3=NS(=O)(=O)c4ccccc4N3)CCCC2)cc1OC,-,0,?,0,-
NC1(C(=O)O)C[C@@H](C(=O)O)[C@H](C(=O)O)C1,0,-,-,0,0
Cc1cccc(N=N/C(=C\O)C(=O)c2ccc(Br)cc2)c1,0,-77,10µM,0,0
Cn1cc(C=CC(=O)O)c2nccnc21,0,-62,-,0,0
O=C(Cn1nnc(-c2ccc(Cl)cc2)n1)NC1CCN(Cc2ccccc2)CC1,0,0,?,0,0
O=C(Oc1ccccc1N1C(=O)C2CCCCC2C1=O)c1ccccc1F (stereo unspecified),0,0,0,0,0
O=C1NC(=O)C(Cc2ccccc2)(C2CCN(Cc3cccn3-c3cccnc3)CC2)N1 (stereo unspecified),0,-,-,0,0
CC(=O)Nc1ccc(OCC(=O)Nc2ccc(Cl)c(S(=O)(=O)N3CCOCC3)c2)cc1,-,-71,?,-,-
Cc1nc2c(=O)n(C)c(=O)nc-2n(C)n1,?,-103.1,0.562µM,2.82µM,0.501µM
O=C(O)c1cccc(Nc2nc(-c3ccccc3)nc3ccccc23)c1,0,0,0,0,0
Cc1nn(-c2ccccc2)c(-c2ccccc2)c1C(=O)O,-,-67,0,0,0
C=CCn1cc(C(=O)NCc2cccnc2)c(=O)c2cc(S(=O)(=O)N(CC)CC)ccc21,0,-61,0,0,0
CC(C)c1ccc(-c2nnc3n(CCc4ccccc4)c(=O)c4ccccc4n23)cc1,0,0,-,28µM,0
CC(=O)c1ccc(C(=O)N(Cc2cccnc2)c2nc3c(C)c(C)ccc3s2)cc1,0,0,-,0,0
Cc1cc(Nc2ccccc2Cl)nc(-c2ccccc2O)n1,0,0,?,0,0
OCc1cc2c(cn1)[nH]c1ccccc12,0,-,-,0,0
SMILES,Vaccinia mCherry,HCMV antiviral,HCV inh,FMDV inh,VACV Venus inh
COc1ccc(/C(C)=N/Nc2nc3ccccc3nc2C)cc1,?,0,12.6µM,0,0
CCc1cccc(NC(=O)C(c2ccccc2)N2Cc3ccccc3C2=O)c1 (stereo unspecified),0,0,-,0,0
COC(=O)c1ccccc1NC(=O)[C@@H]1CCC(=O)N1C1OC(=O)c2c1ccc(OC)c2OC (stereo partly specified),0,0,0,0,0
NC(=S)Nc1cccc2cccnc12,-,-79,0,0,0
CCOC(=O)C1CCCN(C(=O)Cn2ncc3c(C)n(Cc4ccccc4Cl)c(C)c3c2=O)C1 (stereo unspecified),0,0,-,?,0
Cc1ccccc1CN(C)Cc1cc(=O)oc2c(C)c(C)ccc12,0,0,?,?,0
Clc1ccc(-n2cnnn2)cc1,-,0,0,0,-
Cc1nc(N=C(N)N)nc2ccccc12,0,-81,14µM,?,0
C=Cc1cc(OC)c2c(c1)c(=O)oc1c2cc(OC)c2c(O)ccc(C3OC(C)C(O)C(C)(O)C3O)c21 (stereo unspecified),?,-98,1µM,?,1µM
CCCn1c(C)cc(C(=O)CN2C(=O)c3ccccc3S2(=O)=O)c1C,0,-86,-,?,0
C=CCNC(=S)NNC(=O)COc1ccc(Br)cc1,0,-61,0,0,0
CN(C)S(=O)(=O)n1cc(/C=C(\NC(=O)c2ccccc2Cl)C(=O)NCCCn2ccnc2)c2ccccc21,0,-105!,0,0,0
CC[C@@H](C)[C@H](C(CC(=O)N1CCCC1[C@@H](OC)[C@H](C)C(=O)N[C@H](Cc1ccccc1)c1nccs1)OC)N(C)C(=O)[C@H](NC(=O)[C@@H](C(C)C)N(C)C)C(C)C (stereo partly specified),0,-91,0,0,?
COc1ccc2c3c([nH]c2c1)[C@H](CO)N(C(=O)c1cccnc1)CC31CN(C(=O)c2cccnc2)C1,-,0,-,-,-
Cc1[nH]c(C)c(C(=O)/C=C/c2ccc([N+](=O)[O-])cc2)c1C,-,-100.9,?,0,-
Cc1ccc(S(=O)(=O)/N=C(\N)Nc2nc(C)c3cc(C)c(C)cc3n2)cc1,-,0,?,0,-
COc1ccc(CCNC(=O)Cn2cc(S(=O)(=O)Cc3ccccc3Cl)c3ccccc32)cc1OC,0,0,-,0,0
Cc1ccc(-n2c(SCC(=O)N/N=C/c3c(C)nn(-c4ccccc4)c3C)nc3ccccc3c2=O)cc1,?,-62.8,?,0,0
CCc1ccc(-n2c(SCc3ccccc3Cl)nc3[nH]ncc3c2=O)cc1,0,-105.3,-,?,0
O=C(CC1CCCC1)Nc1ccc(Cl)c(S(=O)(=O)N2CCOCC2)c1,?,?,11µM,32µM,0
CCOC(=O)N1CCc2c(sc(NCc3ccc(OCC)cc3)c2C(=O)Nc2ccc(OC)cc2OC)C1,0,-80,-,?,0
O=C1CCC[C@H]2[C@@H](Cc3ccccc3)[C@@H](NS(=O)(=O)c3ccc(-c4ccccc4)cc3)CC[C@]23CCCN13,-,0,-,-,-
COc1cccc(CNCCc2ccc3c(c2)OCO3)c1OC,-,0,0,0,-
